Source: PubChem BioAssay
Sampled rows, rich in hits. Any-hit rate of the full collection: about 3.5%.
Autofluor counter – compound fluorescence in toxin protease inhibitor counterscreen. compound autofluorescence counterscreen, microsphere flow cytometry; active compounds read high. hit rate 3.1% among 360,000. fluorescence intensity (test concentration not listed). AID 624483; in the data active = fluorescence intensity above about 16000; inconclusive = no clear call, values can overlap the other calls
Anthrax LF prot – blocks Bacillus anthracis lethal factor protease. hit rate 0.12% among 360,000. AID 588501. multiplex microsphere protease cleavage assay, LF. inhibition, % at 10 µM. P15917; in the data active = inhibition above about 30%; inconclusive = no clear call, values can overlap the other calls; also: plate controls were buffer without enzyme for full effect and enzyme alone for no effect
Target sequence (P15917 whole entry, looked up): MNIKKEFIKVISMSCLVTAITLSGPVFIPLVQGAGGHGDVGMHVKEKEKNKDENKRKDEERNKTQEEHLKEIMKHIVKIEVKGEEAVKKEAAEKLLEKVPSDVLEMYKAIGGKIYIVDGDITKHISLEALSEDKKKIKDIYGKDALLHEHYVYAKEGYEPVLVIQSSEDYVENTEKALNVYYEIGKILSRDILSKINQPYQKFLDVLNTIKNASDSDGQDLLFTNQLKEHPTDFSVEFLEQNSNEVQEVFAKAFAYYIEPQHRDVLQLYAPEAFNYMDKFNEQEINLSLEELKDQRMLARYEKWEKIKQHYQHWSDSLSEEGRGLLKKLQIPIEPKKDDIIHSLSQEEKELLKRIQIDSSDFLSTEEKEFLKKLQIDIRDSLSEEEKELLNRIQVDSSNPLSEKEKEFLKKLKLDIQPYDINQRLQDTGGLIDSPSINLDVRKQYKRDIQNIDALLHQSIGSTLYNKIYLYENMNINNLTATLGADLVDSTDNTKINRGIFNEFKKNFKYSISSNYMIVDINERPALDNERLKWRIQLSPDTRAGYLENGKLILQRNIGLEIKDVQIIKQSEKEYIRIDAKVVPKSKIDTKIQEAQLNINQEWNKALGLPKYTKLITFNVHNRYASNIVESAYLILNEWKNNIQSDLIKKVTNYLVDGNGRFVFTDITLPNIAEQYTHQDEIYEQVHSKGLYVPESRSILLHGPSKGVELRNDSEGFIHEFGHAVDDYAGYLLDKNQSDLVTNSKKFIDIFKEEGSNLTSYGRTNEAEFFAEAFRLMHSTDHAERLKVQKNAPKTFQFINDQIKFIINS
BoNT A protease – BoNT A light chain protease inhibition | multiplex microsphere protease substrate cleavage, flow cytometry | hit rate 0.17% among 360,000 | inhibition, % at 10 µM | AID 588499; in the data active = inhibition above about 30%; inconclusive = no clear call, values can overlap the other calls; also: plate controls were buffer without enzyme for full effect and enzyme alone for no effect
BoNT F protease – blocks Botulinum neurotoxin F light chain protease; inhibition, % at 10 µM; Multiplex microsphere protease cleavage assay, flow cytometry; hit rate 0.22% among 360,000; in the data active = inhibition above about 35%, passing the limit was not always enough; inconclusive = no clear call, values can overlap the other calls; also: plate controls were buffer without enzyme for full effect and enzyme alone for no effect
BoNT-A LC CP1 – blocks botulinum neurotoxin A light chain protease; multiplex microsphere protease assay, flow cytometry; AID 602139; hit rate 3% among 720; shares compounds with BoNT F protease; inhibition, % at 10 µM; in the data active = inhibition above about 32%
BoNTF LC inh 1 – BoNT/F light chain protease inhibition; 720 tested, under 10 active; AID 602140; shares compounds with BoNT F protease; inhibition, % at 10 µM; multiplex microsphere protease cleavage assay, flow cytometry
LF protease CP1 – blocks anthrax lethal factor protease | shares compounds with BoNT F protease | multiplex microsphere protease cleavage assay, LF | inhibition, % at 10 µM | 720 tested, under 10 active | AID 602142
Active calls of the source: *; ? = inconclusive; · = not tested or not shown. Unless noted, no rule for the calls is given here.

SMILES	Autofluor counter	Anthrax LF prot	BoNT A protease	BoNT F protease	BoNT-A LC CP1	BoNTF LC inh 1	LF protease CP1
COc1ccc(CC2(CO)CCN(S(=O)(=O)c3sccc3C)CC2)cc1	4205	-6	6	38*	1	-7	1
O=C(CC1SC2=NCCN2C1=O)Nc1ccccc1 (stereo not drawn)	5735	-1	0	1	·	·	·
C=CCn1c(C(CC)CC)nc2ccccc21	4311	-16	-2	36*	0	-2	3
CCOc1ccc(CCN2C(=S)N([C@@H](CC(C)C)CN3CCC[C@@H]3CN3C(=S)NC[C@@H]3Cc3ccccc3)C[C@@H]2Cc2ccc(O)cc2)cc1	7085	4	0	-6	·	·	·
CCOc1ccc(NC(=O)Nc2ccc(Br)cn2)cc1	2591	1	4	48*	1	-5	-2
CC1(NC(=O)CCNC(=O)c2ccc(C(C)(C)C)cc2)CCS(=O)(=O)C1 (stereo not drawn)	?	-6	1	3	·	·	·
O=C(Nc1ccc(CN2CCS(=O)(=O)CC2)cc1)c1ccc(C(F)(F)F)cc1	3484	30*	0	-17	0	-8	-4
CCCCCOC(=O)c1ccccc1C(=O)O	4752	4	-1	-6	·	·	·
CCOC(=O)Cc1csc(NC(=O)NC2(C(F)(F)F)Oc3ccc(Cl)cc3O2)n1 (stereo not drawn)	2650	-1	0	-14	·	·	·
Cc1ccc(C)c(C(C)NC(=S)NCc2ccc(F)cc2)c1 (stereo not drawn)	5488	-2	2	4	·	·	·
CC(C)OC(=O)C(C)Nc1ccc(F)c(Cl)c1 (stereo not drawn)	3010	-7	-4	40*	-2	-5	-6
Cc1ccc(OCCC(=O)OC(C)C(=O)Nc2ccc(Cl)cn2)cc1 (stereo not drawn)	4430	-2	0	2	·	·	·
CCOC(=O)c1ccc(NC(=O)Nc2nncs2)cc1	3385	-4	0	-3	·	·	·
O=C(NC1CCCCC1)C1CCN(c2ncccn2)CC1	4664	-1	-1	1	·	·	·
CC(C=CC(O)=C1C(=O)CNC1=O)=C[C@@H](C)C1OC2(C)OC(C(=O)C3O[C@@]32C)C1C (stereo partly drawn)	5428	-1	0	-3	·	·	·
CC1(C(=O)Nc2ccc(Cl)c(Cl)c2)CCN1Cc1cc2ccccc2o1 (stereo not drawn)	4000	-5	0	-5	·	·	·
COC(=O)[C@]1(Cc2ccccc2)N[C@H](CN(C)C(=O)Nc2ccc(OC)cc2)[C@@H]2C(=O)N(Cc3ccccc3)C(=O)[C@@H]21	2950	0	0	-4	·	·	·
O=C(O)Cn1cc(C(=O)c2cccs2)c2ccccc21	11687	0	-1	-13	·	·	·
COC(=O)c1ccc(C(=O)OC)c(NC(=O)CN(C)Cc2ccc(Cl)c(Cl)c2)c1	6413	37*	10	65*	0	-5	-5
Clc1cccc(OCc2nc(-c3ccncc3)no2)c1	2544	-2	4	44*	1	-5	1
CN(CC(=O)Nc1ccc(N2CCOCC2)cc1)C(=O)c1cccc(Cl)c1Cl	5648	-2	0	-2	·	·	·
CC(C)CN(C(=O)COC(=O)CCc1nc2ccccc2s1)c1c(N)n(Cc2ccccc2)c(=O)[nH]c1=O	4395	3	2	10	·	·	·
CN(C)S(=O)(=O)c1cc(C(=O)NCCCn2ccc3ccccc32)ccc1Cl	4171	12	6	-27	0	-3	2
CN(C(=O)COC(=O)c1ccccc1SCC(=O)N1CCCC1)C1(C#N)CCCCC1	4063	-8	0	-3	·	·	·
Cc1oc(C)c(S(=O)(=O)NCc2cccs2)c1C(=O)O	4495	38*	?	?	0	-3	2
SMILES	Autofluor counter	Anthrax LF prot	BoNT A protease	BoNT F protease	BoNT-A LC CP1	BoNTF LC inh 1	LF protease CP1
O=S(=O)(c1ccccc1F)N1CCc2ccccc2C1	3906	34*	0	?	-1	-2	-2
CC1=CC(C)(C)Nc2ccc(OC(=O)CCN3C(=O)c4ccccc4C3=O)cc21	2940	-4	-1	-6	·	·	·
CCOC(=O)c1c(NC(=S)N2CCOCC2)sc(C)c1C	3766	5	2	48*	-3	-6	-3
CCCCn1c(CN2CCN(c3ccccc3)CC2)nc2c1c(=O)n(C)c(=O)n2C	5771	2	0	7	·	·	·
COc1cc(C(=O)NCCC(=O)NC(C)C)cc(OC)c1OC	4420	0	-1	-2	·	·	·
CSc1nc2nc3c(cc2c(=O)n1-c1ccccc1)COC(C)(C)C3	2594	-3	0	1	·	·	·
NS(=O)(=O)c1ccc(N/N=C/c2ccccc2C(=O)O)c([N+](=O)[O-])c1	3365	1	-1	-1	·	·	·
CCN(CC)CC(O)CNc1ccnc2c(Cl)ccc(Cl)c12 (stereo not drawn)	3503	-5	0	3	·	·	·
CCC1=Nc2ccccc2-c2nnc(SC)nc2O1	4512	-8	2	34	0	-4	-7
CCOC(=O)N1CCN(C(=O)C(=O)c2cn(CC(=O)N3CCCCCC3)c3ccccc23)CC1	8734	26	16	13	·	·	·
